Screens deposited in PubChem BioAssay by National Center for Advancing Translational Sciences (NCATS).
Shiga toxin inh – blocks Shiga toxin action in Vero cells; AID 2315; Vero cells, Shiga toxin protein synthesis inhibition reporter; 9.2% of 290,000 active; inhibition, % at 38.7 µM; in the data active = inhibition mostly above about 28%, no sharp cut-off; inactive = mostly below about 43%; note: 0% is about no effect
CHX counter – affects cycloheximide protein synthesis inhibition readout, counter-screen; cell reporter, cycloheximide protein synthesis inhibition counterscreen; max response, %; 12% of 300,000 active; in the data active = max response mostly above about 13%, no sharp cut-off; inactive = mostly below about 14%; note: read at 38.3 µM for the half of the compounds with a filed dose; 0% is about no effect
AmpC no deterg – inhibitors of E. coli AmpC beta-lactamase without detergent. AID 485341. Potency, µM (doses to about 57.1 µM), inactives show at the highest dose activity change, negative = inhibition, actives largely listed as inhibitors. 0.52% of 330,000 active. P00811. AmpC nitrocefin hydrolysis, absorbance 480 nm, 0.0001% Triton;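 note: potency is the fitted concentration of half-maximal effect; plate controls were no compound for no effect and no enzyme for full effect; nearly all actives have a fitted effect of over 20% in size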
Target sequence (P00811 whole entry, looked up): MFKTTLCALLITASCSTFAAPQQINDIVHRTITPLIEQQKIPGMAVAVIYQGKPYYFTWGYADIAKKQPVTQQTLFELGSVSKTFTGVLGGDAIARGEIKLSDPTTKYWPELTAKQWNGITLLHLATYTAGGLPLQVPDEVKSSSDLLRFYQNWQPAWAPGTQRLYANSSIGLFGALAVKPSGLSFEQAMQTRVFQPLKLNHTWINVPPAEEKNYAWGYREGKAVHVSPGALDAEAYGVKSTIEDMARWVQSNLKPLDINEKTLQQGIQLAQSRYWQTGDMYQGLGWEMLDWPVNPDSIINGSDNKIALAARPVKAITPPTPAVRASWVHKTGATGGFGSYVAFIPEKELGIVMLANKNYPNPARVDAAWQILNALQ
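AmpC (5.3 nM in the dispensed reagent) in 20 mM phosphate pH 7.0 with 0.01% (detergent screen) or 0.0001% Triton X-100 was preincubated with compounds for 15 min at room temperature. Nitrocefin was then added from an 800 uM solution, and hydrolysis was followed at 480 nm.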
SARS PLpro yeast – SARS-CoV PLP inhibition in yeast; S. cerevisiae expressing SARS-CoV PLpro, growth rescue; Potency, µM (titrated, usually from 32.9 µM), inactives show at the top dose activity, positive = growth rescue, actives largely listed as activators; 0.19% of 330,000 active; AID 485353; calls by dose curve; note: potency is the fitted concentration of half-maximal effect; 0% is about no effect; nearly all actives have a fitted effect of over 55% in size
AMA1 RON2 block – inhibitors of Plasmodium falciparum AMA1-RON2 interaction; 0.2% of 360,000 active; AlphaScreen AMA1-biotinylated RON2 peptide binding; Potency, µM (top dose mostly 58.2 µM), for inactives: top-dose activity change, negative = inhibition, usual class: inhibitors; AID 720542;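 note: potency is the fitted concentration of half-maximal effect; 0% = vehicle wells and -100% = peptide control; nearly all actives have a fitted effect of over 45% in size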
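AMA1 (3D7) with his tag at 25 nM final met compounds first, then biotinylated RON2 peptide at 25 nM; detection used donor plus acceptor beads, 10 µg/mL apiece, read by AlphaScreen after 30 min at room temperature.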
AmpC detergent – blocks E. coli AmpC beta-lactamase in detergent assay | AmpC hydrolysis of nitrocefin, absorbance 480 nm, 0.01% Triton | Potency, µM (titrated, usually from 114 µM), for inactives: top-dose activity change, negative = inhibition, most hits filed as inhibitors | 0.041% of 370,000 active | P00811;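 note: potency is the fitted concentration of half-maximal effect; 0% = no-compound wells and -100% = no-enzyme wells; nearly all actives have a fitted effect of over 25% in size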
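20 mM phosphate pH 7.0 + 0.01% (detergent screen) or 0.0001% Triton X-100; 5.3 nM AmpC reagent; cpd preinc 15 min RT; nitrocefin (800 uM stock) to start; A480 q20 s × 4 min; Activity was normalised to no-enzyme and no-compound control wells.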
* = called active by the depositor; u = inconclusive; x = not tested or not shown; + = active, no number; [ ] = dose if it differs, or a comment. Only a selection was taken, and hits are over-represented in it overall. Unless noted, calls come from the whole dose curve; as a rule, active = well fitted curve in the direction sought with a large enough effect; inconclusive = small, poorly fitted or top-dose-only effect, or another doubt; inactive = no such curve, though single readings can be large; an effect the other way counts as inactive or inconclusive.

SMILES | Shiga toxin inh | CHX counter | AmpC no deterg | SARS PLpro yeast | AMA1 RON2 block | AmpC detergent
COc1ccc(C(=O)NN=C2CCCC2)cc1 | 8 | + | -14% | -5% | 65% | u
Nc1c(NC(=O)CC[n+]2ccccc2)cccc1[N+](=O)[O-] | 96* | 46* | -23% | 6% | 3% | u
CSc1ccc(-c2nnn(Cc3ccc(Br)cc3)n2)cc1 | 45 | 36* | -3% | -9% | 27% | u
CCOC(=O)c1sc(Nc2nc3c(OC)cccc3s2)nc1C | 81* | 50* | -21% | -3% | x | -1%
COc1ccc2oc(=O)c(-c3nnc(NCc4ccco4)s3)cc2c1 | 63* | 31* | -9% | -2% | -21% | 1%
NC(c1ccccc1)c1csc(Nc2ccc(C(F)(F)F)cn2)n1 (stereo not given) | x | x | x | x | 58% | x
O=C(Nc1ccc(Cl)cc1)OCc1cn(-c2ccc(Cl)cc2)nn1 | 23 | -3 | -23% | -8% | 13% | -10%
O=C(CSc1cccc[n+]1[O-])Nc1cc(S(=O)(=O)N2CCOCC2)ccc1N1CCOCC1 | 14 | 49* | -16% | -9% | -10% | -4%
Cc1ccc2ccc(S(=O)(=O)NCc3ccccn3)cc2c1 | 39* | 19 | -16% | -3% | 77% | u
CN(C)CCN1CCN(C2CN(Cc3ccccc3)S(=O)(=O)C2)CC1 (stereo not given) | x | x | x | x | 3% | x
S=C(Nc1ccc(Br)cc1)NC1CCCCC1 | 67* | 51* | -20% | -50% | 28% | -7%
COc1ccc(OC)c(COC(=O)c2cccc(S(=O)(=O)N3CCCCC3)c2)c1 | x | x | -25% | -8% | 0% | x
Cc1ccc(/C=N/Nc2ncnc3nc[nH]c23)cc1 | 147* | 38* | -19% | 3% | 28% | 2%
O=C(/C=C/c1ccc(I)cc1)c1ccc(B(O)O)cc1 | 16* | 29* | x | x | x | x
O=C(CSc1ccc2c(c1)OCCO2)NCCc1ccc(Cl)cc1Cl | 1 | 0 | -13% | -22% | -5% | -6%
CN1CCN(C(=O)CCC(=O)c2ccc(F)cc2)CC1 | 15 | 15 | -7% | -2% | 6% | 3%
Cc1ccc2nc(-c3ccc(O)cc3)c(Nc3ccc(Cl)cc3)n2c1 | x | x | x | x | x | -2%
COc1ccccc1-c1c(C)nn2c(-c3ccccc3)cc(C)nc12 | 17 | 8 | 74% | -6% | 19% | 12%
COc1cccc(NC(=O)C(C)SCc2ccccc2)c1 (stereo not given) | 44* | 23* | -30% | -1% | 6% | 2%
CCC1(C)Cc2c(sc3nc(NC)n(C)c(=O)c23)CO1 (stereo not given) | 27 | 67* | 13% | -7% | -9% | -5%
COc1ccc(NC(=O)CN(C)C(=O)c2cc(S(=O)(=O)N(C)C)ccc2N2CCCC2)cc1 | x | x | -2% | x | -2% | u
COc1ccc(Oc2nnnn2-c2ccccc2)cc1 | 31* | 32* | -13% | 12% | 0% | u
COc1ccc(C(=O)/C=C/Nc2cc(C)ccn2)cc1 | 38 | 29* | -18% | -2% | 6% | -4%
O=C(N/N=C/c1[nH]c2ccccc2c1Cl)c1cccc(Br)c1 | 12 | 7 | -43% | 1% | 12% | 0%
O=C(N/N=C/c1cn(Cc2ccccc2)c2ccccc12)c1cc(O)cc(O)c1 | -8 | -3 | u | 4% | -14% | -8%
SMILES | Shiga toxin inh | CHX counter | AmpC no deterg | SARS PLpro yeast | AMA1 RON2 block | AmpC detergent
Clc1nc2c(ccc3ccccc32)[nH]1 | 71* | 41* | -13% | -2% | -9% | 1%
CC(NCc1ccccc1)c1ccccc1O (stereo not given) | -2 | -3 | -12% | 1% | 2% | 4%
COc1cc(/C=C/C(=O)NC2CCCCC2)cc(OC)c1OC | -5 | 1 | -19% | -5% | -4% | -1%
COc1ccc(NC(=S)N2CCC(C(=O)c3ccc(C)cc3)CC2)cc1 | -1 | 8.9* | -19% | 15% | -11% | u
O=C(NCCc1nc2ccccc2[nH]1)c1cccc(Br)c1 | -3 | -2 | 1%[2.29 µM] | 4% | -1% | 0%
Cn1cc(CCC(=O)N2CCCC(Nc3ccc(F)cc3)C2)cn1 (stereo not given) | 4 | 9 | -2% | 4% | 7% | -1%
Cc1ccccc1Oc1ccc2c(c1)[C@@H]1C[C@H](N(C)C(=O)Nc3cc(Cl)cc(Cl)c3)[C@H]([C@H](C)O)C(=O)N1CC2 | x | x | x | x | -4% | x
CCCC[n+]1c(-c2ccc(Cl)cc2Cl)csc1Nc1ccccc1 | 24 | 18 | -17% | -71% | u | -6%
CC1=NN(c2ccccc2)C(=O)C1(C)C | -22 | 2 | 1% | -1% | 5% | 1%
CCCCC(c1nnnn1C1CCCC1)N1CCN(C2CCCC2)CC1 (stereo not given) | -20 | 32* | -3% | 6% | -6% | -4%
CCCOc1ccc(C(=O)Nc2ccc(NC(=O)c3cccc(Cl)c3)cc2)cc1 | x | x | x | x | x | 12%
COc1ccc2c(c1)-c1nc(NC(=O)c3ccco3)sc1CC2 | 121* | 49* | 1% | -74% | -6% | -11%
COc1cc(NC(=O)/C=C/c2ccccc2[N+](=O)[O-])cc(OC)c1 | 19 | 15* | -32% | 3% | -1% | -9%
COc1cccc(-n2nnnc2SCC(=O)Nc2ccc(NC(C)=O)cc2)c1 | 14 | -2 | -6% | 0% | -2% | 1%
CCOC(=O)Cc1nc(-c2ccc(Cl)cc2)n[nH]1 | 38 | 26* | -24% | -4% | -11% | -7%
COCCNC(=O)CC(NS(=O)(=O)c1ccc(NC(C)=O)cc1)C(C)C (stereo not given) | -2 | -3 | -11% | 1% | -4% | 2%
CC(=O)Nc1cccc(NC(=O)c2ccc(S(=O)(=O)NCc3ccco3)cc2)c1 | x | x | x | x | -13% | x
Cc1cc(NCCCn2ccnc2)n2nc(C)c(-c3ccc(Cl)cc3)c2n1 | 36 | 26* | 3% | 16% | -13% | 0%
COc1ccc(C(=O)/C=C/c2cn(CN3CCN(C)CC3)c3ccccc23)cc1 | 49* | 43* | 2% | -15% | -3% | 11%
CCOc1ccc(OCCCCN2CCCC2)cc1 | 33 | -2 | -9% | 1%[6.58 µM] | -8% | -14%
NC(=O)c1ccc(Oc2ccc(Cl)cc2)c([N+](=O)[O-])c1 | -2 | 0 | -23% | -2% | 1% | -2%
C/C(Cl)=C/CC1(CN2CCCC2=O)C(=O)NC(=O)NC1=O | -3 | 1 | 3% | 6% | 14% | 28µM*
O=C(COc1ccc(Cl)cc1Cl)NC(=S)N1CCCc2ccccc21 | 67* | 43* | 13% | 13% | -14% | 9%
O=C(c1ccc2c(c1)OCO2)C1CCCN(C(=O)c2cnn(Cc3ccccc3)c2)C1 (stereo not given) | 38* | 21* | 51% | -2% | -2% | -6%
CC[C@H](C)[C@H](NC(N)=O)C(=O)Nc1ccc(S(=O)(=O)NC(C)C)cc1 | 3 | -1 | -10% | 4% | 43% | 1%
O=C(Nc1ccc(F)cc1)c1nc[nH]c1C(=O)O | -5 | -6 | -9% | -2% | 14µM* | -9%
CCOC(=O)/C=C/C(=O)Nc1cccc([N+](=O)[O-])c1 | 49 | 38* | -4% | -110% | -3% | -2%
Cc1ccc(CNC(=O)c2ccc(Cn3cc(-c4ccc(C)cc4)nc3-c3ccncc3)cc2)cc1 | 42* | 41* | 55% | -9% | -11% | u
